Screening results (PubChem)
AF4-AF9 inh: inhibitors of AF4 peptide binding to AF9, primary screen, biochemical, AlphaScreen, biotin-AF4 peptide, FLAG-AF9, single point | Protein AF-9 (Homo sapiens), P42568 | inhibition, % at 10 µM | actives 0.47% (n = 350,000) | AID 651704, 2012;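 active = every replicate reaching a set inhibition limit, whatever the replicate mean, cut at about 25% in these data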;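 also: 0% = plate neutral control median and 100% = total signal loss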
Target sequence (P42568 whole entry, looked up): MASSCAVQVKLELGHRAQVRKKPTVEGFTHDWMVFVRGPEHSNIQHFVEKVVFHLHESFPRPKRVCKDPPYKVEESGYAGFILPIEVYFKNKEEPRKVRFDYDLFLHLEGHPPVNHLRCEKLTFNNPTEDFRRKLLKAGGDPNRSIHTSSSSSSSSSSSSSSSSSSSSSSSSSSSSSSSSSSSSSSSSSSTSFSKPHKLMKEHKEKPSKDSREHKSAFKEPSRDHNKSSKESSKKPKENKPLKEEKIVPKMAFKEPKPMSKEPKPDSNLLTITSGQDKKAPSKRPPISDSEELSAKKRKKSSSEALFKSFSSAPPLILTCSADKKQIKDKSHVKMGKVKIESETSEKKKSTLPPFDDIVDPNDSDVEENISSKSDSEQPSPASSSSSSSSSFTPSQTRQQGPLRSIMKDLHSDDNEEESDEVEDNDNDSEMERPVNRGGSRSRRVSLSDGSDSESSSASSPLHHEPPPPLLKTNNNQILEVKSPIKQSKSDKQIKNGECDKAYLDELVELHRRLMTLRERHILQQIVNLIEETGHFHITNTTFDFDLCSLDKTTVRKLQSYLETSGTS
SMARCA2 act: SMARCA2 (BRM) function activators, primary screen, cell-based, luminescence, high throughput; MG213 cells, MMTV-luciferase reporter, dexamethasone, overnight; activation, % at 9.1 µM; actives 1% (n = 370,000); in the data active = activation above about 7.8%;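 also: 0% = vehicle wells and 100% = reference activator wells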
Wnt act: Wnt/beta-catenin pathway activators, primary screen, cell-based, plate reader, single point. actives 1.2% (n = 300,000). AID 743398, 2014. Wnt/beta-catenin reporter cell assay, activator. activation, % at 9.35 µM; in the data active = activation above about 30%, passing the limit was not always enough;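 also: 0% = neutral control wells and 100% = positive control wells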
esBAF inh: Bmi1 luciferase reporter increase in mESCs, primary screen, esBAF inhibitor project, mouse ES cells, Bmi1 luciferase knock-in, single point; actives 2% (n = 350,000); reporter increase, % at 12.5 µM; 24 h; 100% = twice the neutral-well signal; in the data active = activation above about 40%;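 also: 0% = median of the plate's neutral control wells and 100% = double that signal; a rise in the Bmi1 reporter signal indicates esBAF inhibition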
MITF TRPM1 HTS: activators of MITF-driven TRPM1 promoter reporter, primary screen, cell-based, SK-MEL-5, luciferase, single point; SK-MEL-5 TRPM1-promoter luciferase, 24 h; % of positive control, neutral wells = 0; activation, % at 12.5 µM; actives 0.75% (n = 300,000); AID 588334, 2011;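 active = mean activation of at least 80% with every replicate also reaching 80%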;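 also: 0% = neutral control wells and 100% = parthenolide positive control wells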
FGF22 binding-1: binders of human FGF22 protein, primary screen, FGF22 synaptogenesis inhibitor project, biophysical, thermal shift, single point; AID 651658, 2012; Fibroblast growth factor 22 (Homo sapiens), Q9HCT0; actives 1.5% (n = 340,000); activity (Tm shift, normalised), % at 9.99 µM; recombinant FGF22 thermal shift, SYPRO orange fluorescence; percent of sucrose octasulfate shift, DMSO zero;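 active = mean Tm shift, scaled 0 neutral to 100 positive control, at about 1.3% or above, every replicate too, limit read from the data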
FGF22 binding-2: binders of human FGF22 protein, dose response, FGF22 synaptogenesis inhibitor project, biophysical, thermal shift, cherry-pick retest | shares compounds with FGF22 binding-1 | actives 2% (n = 1,000) | thermal shift activity, °C (ΔTm) at 38 µM | recombinant FGF22 thermal shift, SYPRO orange fluorescence;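 active = fitted rise in melting shift crosses a set limit at or below the top valid dose tested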
FGF22 TSA DP: binders of human FGF22 protein, dose response, FGF22 synaptogenesis inhibitor project, biophysical, thermal shift, dry powder. shares compounds with FGF22 binding-1. Thermal shift assay, SYPRO orange, melting temperature shift. Tm shift (activity), % at 38 µM. 50 tested, under 10 active;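 active = compounds whose fitted dose curve of melting temperature shift rises past a set threshold within the tested doses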
TSA no protein: compound-only thermal shift signal without protein, dose response, artefact control for FGF22 binder project, biochemical, cherry-picked samples, RT-PCR instrument. actives 2% (n = 1,000). shares compounds with FGF22 binding-1. compound-only SYPRO orange thermal shift counter-screen, no protein. AID 743019, 2013. AC50, µM (series often up to 38 µM);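 active = rising signal whose fitted curve reaches the 0.54 level within the top valid dose, showing a melting point, actives reach about 13 µM in these data; inactive = the rest, including activity in the opposite direction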; also: value is where the raw curve crosses a fixed level and not half-maximal
An asterisk follows results filed as active; i = inactive; nt = no result shown; ! = not active in a repeat; [ ] = remark or other dose. Hits are enriched below; roughly 4.3% of the tested compounds scored in any of these assays.

SMILES	AF4-AF9 inh	SMARCA2 act	Wnt act	esBAF inh	MITF TRPM1 HTS	FGF22 binding-1	FGF22 binding-2	TSA no protein	others
CCC(=O)Nc1ccc2c(c1)C(=O)N(C)C[C@H](OC)[C@@H](C)CN(C(=O)CC)[C@@H](C)CO2	1	nt	nt	-1	nt	1.5*	0.13[42 µM]	i
CSc1ccccc1OCc1cc(C(=O)N(C)C(C)c2ccccn2)no1 (stereo not drawn)	1	3	-1	0	5	0	nt	nt
COc1ccccc1NC(=O)N1C[C@@H]2[C@H](c3ccccc31)[C@H](CO)N2CC1CCCC1	2	nt	nt	-8	nt	0	nt	nt
CCCc1cc2c(=O)c(-c3ccc4c(c3)OCCO4)coc2cc1OS(C)(=O)=O	6	5	8	nt	59	0	nt	nt
O=C(NC1CCC1)[C@H]1[C@H](CO)[C@H]2Cn3c(ccc(-c4ccccc4)c3=O)[C@@H]1N2	-2	nt	nt	1	nt	nt	nt	nt
O=C(C1CCCC1)N1CCC(CO)(Cc2ccccc2Cl)CC1	0	-4	nt	nt	4	0	nt	nt
O=C(NCC[C@@H]1CC[C@@H](NS(=O)(=O)c2ccccc2)[C@@H](CO)O1)c1ccc2c(c1)OCO2	-1	nt	nt	-4	nt	1.4*	-0.1[42 µM]	i
O=C(C[C@@H]1CC[C@H]2[C@@H](COC[C@@H](O)CN2C(=O)c2ccncc2)O1)Nc1ccc(-c2ccccc2)cc1	2	nt	nt	0	nt	0	nt	nt
Oc1ccc(/C=N/N=C/c2ccc(O)c(O)c2)cc1O	5	-1	3	-2	nt	1.5*	0.23	10µM*
CC1CCc2c(sc(NC(=O)C3=COCCO3)c2C(N)=O)C1 (stereo not drawn)	-6	6	-2	-2	66	0	nt	nt
CC1CCN(S(=O)(=O)c2ccc(C(=O)Nc3nnc(-c4ccco4)o3)cc2)CC1	5	-2	-2	10	-11	0	nt	nt
CCC(C)[C@H](NC(=O)N1CCn2c1nc1ccccc12)C(=O)NCCc1ccccc1 (stereo partly drawn)	-6	-1	3	14	-8	14*	0.016	i
COc1cccc(NC(=O)N(C)C[C@@H]2Oc3cc(-c4ccccc4F)ccc3S(=O)(=O)N([C@H](C)CO)C[C@@H]2C)c1	1	nt	nt	-2	nt	4.0*	-0.21[42 µM]	i
C/C=C/c1cnc2c(c1)C(=O)N([C@@H](C)CO)C[C@H](C)[C@@H](CN(C)C(=O)c1ccc3c(c1)OCO3)O2	0	nt	nt	0	nt	2.6*	0.17	i
CCCSc1ncnc2[nH]ncc12	-1	-4	0	3	4	46*	0.1	i
CC(C)CCNC(=O)c1onc(CSc2ccncc2)c1C(=O)NCCC(C)C	-2	0	-2	-4	4	18*	0.095	8.3µM*
C/C=C/c1ccccc1[C@@H]1[C@@H](C#N)N(C(C)=O)[C@@H]1CO	-4	nt	nt	nt	nt	1.3*	-0.004[42 µM]	i
C[C@H](CO)N1C[C@H](C)[C@@H](CN(C)Cc2ccc3c(c2)OCO3)OCCCC[C@H](C)Oc2ccc(NS(C)(=O)=O)cc2C1=O	1	nt	nt	-4	nt	0	nt	nt
CC1(C)CCC(=O)N2CC[C@H]3C[C@H](OC(=O)Nc4ccccc4)C[C@@H]1[C@H]32	nt	3	24	27	56	2.1*	-0.13	i
C[C@@H]1CCCCO[C@H](CN(C)C(=O)C2CCCCC2)[C@H](C)CN([C@@H](C)CO)C(=O)c2cc(N(C)C)ccc2O1	3	nt	nt	-6	nt	-1	nt	nt
CN1c2ccc(-c3cccc(C#N)c3)cc2[C@@H]2[C@@H](CCN2S(=O)(=O)c2ccc(F)cc2)[C@@H]1CO	-4	nt	nt	3	nt	0	nt	nt
CCOc1cccc(C(=O)Nc2ccc3[nH]ncc3c2)c1	2	1	16	-8	nt	1.6*	-0.074	i	FGF22 TSA DP=0
CC(C)NC(=O)N1[C@H](CO)[C@H](c2ccccc2-c2ccc(F)cc2)[C@@H]1C#N	-10	nt	nt	nt	nt	1.8*	0.22	i
C[C@@H]1CCCCO[C@@H](CN(C)S(=O)(=O)c2cn(C)cn2)[C@H](C)CN([C@@H](C)CO)C(=O)c2cc(NC(=O)Nc3ccc(F)cc3)ccc2O1	-1	nt	nt	-2	nt	nt	nt	nt
CO[C@@H]1CN(C)C(=O)c2ccc(NS(=O)(=O)c3cccc(F)c3)cc2OC[C@@H](C)N(C(=O)Cc2cccnc2)C[C@@H]1C	0	nt	nt	2	nt	0	nt	nt
SMILES	AF4-AF9 inh	SMARCA2 act	Wnt act	esBAF inh	MITF TRPM1 HTS	FGF22 binding-1	FGF22 binding-2	TSA no protein	others
CCNC(=O)C[C@H]1CC[C@@H]2[C@H](COC[C@H](O)CN2C(=O)C2CCOCC2)O1	1	nt	nt	-6	nt	27*	0.056	i
CSCCC(NS(=O)(=O)c1ccc(Cl)c(Cl)c1)C(=O)O (stereo not drawn)	-6	-5	-3	nt	1	1.4*	-0.094	i
Cc1ccn2cc(-c3cccc(NC(=O)c4cccs4)c3)nc2c1	-2	3	-1	nt	37	0	nt	nt
COc1ccc(C(NC(C)=O)c2cc(Cl)c3cccnc3c2O)cc1 (stereo not drawn)	-5	-2	-6	-12	nt	0	nt	nt
O=C(C[C@@H]1C=C[C@H](NC(=O)Nc2cc(F)ccc2F)[C@H](CO)O1)Nc1ccc(-c2ccccc2)cc1	0	nt	nt	2	nt	1.8*	-0.26	i
COc1ccc2c3c([nH]c2c1)[C@@H](CO)N(Cc1ccncc1)CC31CCN(C(=O)Cc2ccncc2)CC1	0	nt	nt	nt	nt	0	nt	nt
COc1ccc(NC(=O)N(C)C[C@@H]2Oc3ccc(NC(=O)NC(C)C)cc3CC(=O)N([C@H](C)CO)C[C@@H]2C)cc1	-2	5	-1	5	1	15*!	0.077	i
COCC(=O)N1C[C@H]2[C@@H](c3ccccc31)[C@H](CO)N2C(=O)Nc1ccccc1F	-1	nt	nt	-1	nt	1.5*	-0.044	i
COc1ccc(/C=N/NC(=O)c2cccc([N+](=O)[O-])c2)cc1OC	-1	-1	0	nt	7	1.6*	0.034	i
